In all, about 2,300 compounds went through this assay and about 1,400 (61%) were called active. Another 29% or so got no clear call; they are omitted. The call rests on the fitted dose curve; in most records, active means well fitted inhibition curve with a large enough effect; inconclusive means small, poorly fitted or top-dose-only effect, or effect the other way; inactive means no such curve, though single readings can be large or run the other way. The set was probably picked from earlier hits. The list shows a part of the results.
Assay: Confirmation screen for delayed death inhibitors of the malarial parasite plastid, 96 hour incubation; further: nearly all actives have a fitted effect of over 60% in size
Conditions: P. falciparum luciferase growth in erythrocytes; series mostly up to 28.7 µM
How it was run: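 Erythrocytes infected with luciferase-expressing P. falciparum (2% hematocrit, 0.1% parasitemia final) in RPMI 1640 with 0.5% Albumax, exposed to compounds 96 h at 37 C, 5% CO2. Growth inhibition read as decreased luciferase luminescence.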
Potency means the concentration at half of the fitted maximal effect.

Compound | Potency
COc1ccccc1N1CCN(C2CCCN(Cc3ccc(Cl)cc3)C2)CC1 (stereo not given) | 2.51 µM (active)
COc1cc2c(O)c3c(c(-c4ccc5c(c4)OCO5)c2cc1OC)C(=O)OC3 | 6.31 µM (active)
Cc1cc(C)c(OCC(O)CNC(C)(C)C)c(C)c1 (stereo not given) | 7.08 µM (active)
CCN(CC)CCNC(=O)c1ccc(NC(=O)c2ccccc2-c2ccc(C(F)(F)F)cc2)cc1 | 11.2 µM (active)
COc1ccccc1NS(=O)(=O)c1ccc2oc(SCc3ccc(C#N)cc3)nc2c1 | 12.6 µM (active)
Cc1ccc(OCC(=O)NNc2c3ccccc3nc3ccccc23)cc1 | 6.31 µM (active)
COC(=O)[C@@]1(Cc2ccc(F)cc2)[C@@H]2[C@@H](CC(=O)[C@H]2CC(=O)C(=O)N(C)C)CN1C(=O)c1ccccc1 | 10 µM (active)
O=[N+]([O-])c1ccc(C[n+]2cccc3c4ccccc4ccc32)cc1 | 0.126 µM (active)
CCCC(=O)NC(c1ccccc1)c1c(O)ccc2ccccc12 (stereo not given) | 4.47 µM (active)
Nc1ccccc1C#CC(=O)c1ccccc1 | 14.1 µM (active)
CSc1ccccc1NC(=O)CN1CCN(S(=O)(=O)c2ccccc2[N+](=O)[O-])CC1 | 12.6 µM (active)
CC(=O)/C=C/c1ccccc1Oc1c(F)c(F)nc(F)c1F | 3.16 µM (active)
COc1ccc(-c2c(C(C)=O)c(C)n(C)c2C)cc1 | 10 µM (active)
CCOC(=O)c1cc(-c2ccc(C)cc2)n(CCC(=O)NCCN(C)C)c1C | 10 µM (active)
O=C(OC[C@@H]1O[C@@](O)(COC(=O)c2cccnc2)[C@H](OC(=O)c2cccnc2)[C@H]1OC(=O)c1cccnc1)c1cccnc1 | 6.31 µM (active)
NC(=O)c1ccc(NC(=O)C#Cc2ccccc2)cc1 | 1 µM (active)
O=C(COc1ccccc1)N1CCN(S(=O)(=O)c2ccc(Br)cc2)CC1 | 10 µM (active)
Fc1ccc(CNc2ccc(N3CCN(Cc4ccccc4)CC3)cc2)cc1 | 12.6 µM (active)
Cc1c(/C=N/Nc2nc3ccccc3[nH]2)c2ccccc2n1C | 0.891 µM (active)
CCOC(=O)C(=Cc1ccccc1OC)C(=O)OCC | 12.6 µM (active)

Compound | Potency
COc1ccc(NC(=O)CCCn2cc([N+](=O)[O-])cn2)cc1 | inactive
Cc1nn(C(C)C(=O)NCCC2=CCCCC2)c(=O)c2nn(-c3ccccc3)c(C)c12 (stereo not given) | 11.2 µM (active)
COc1ccc(-c2c(-c3cc(OC)cc(OC)c3)n(C)c3ccc(-c4ccc5[nH]ccc5c4)cc23)cc1 | 6.31 µM (active)
Cc1cc(=O)n2nc(N3CCC(C(=O)NCCc4ccc(Cl)cc4)CC3)sc2n1 | 10 µM (active)
CCOCCCNC(=O)/C(C#N)=C/c1ccc(-c2ccc(S(=O)(=O)N3CCOCC3)cc2)o1 | 11.2 µM (active)
CCN(CC)CCOC(=O)c1ccc(NC(=O)C(C)NC(=O)C23CC4CC(CC(C4)C2)C3)cc1 (stereo not given) | 12.6 µM (active)
Cc1cccc(N2CCN(C3=NC(=O)C(Cc4ccccc4)S3)CC2)c1 (stereo not given) | 1.58 µM (active)
Cn1c(CCN2CCCC2)nc2cc(NS(=O)(=O)c3ccccc3)ccc21 | 3.55 µM (active)
CCC(=O)NC(=S)Nc1ccc(NC(=O)c2ccc(C)c([N+](=O)[O-])c2)cc1 | 10 µM (active)
O=C(CNC(=O)c1cccc(S(=O)(=O)N2CCc3ccccc32)c1)Nc1ccc(F)c(F)c1F | 11.2 µM (active)
CCCN1CCC(NC(=O)CC2C(=O)NCCN2Cc2cccc(OC)c2)CC1 (stereo not given) | inactive
CC(C)N(C(=O)CSc1nnc(-c2ccc3c(c2)OCO3)n1C)C(C)C | 10 µM (active)
Cc1ccc(/C=C/C(=O)NC(C)c2ccccc2)cc1 (stereo not given) | 11.2 µM (active)
COc1ccc(NC(=O)c2ccc(CN3CCN(c4ccccc4)CC3)cc2)cc1OC | 12.6 µM (active)
C/C(=N\NC(=S)NCC(C)(C)C)c1cc(F)cc(F)c1O | 11.2 µM (active)
CCc1ccc(Nc2n[n+](-c3ccccc3)c(-c3cccc(Cl)c3Cl)s2)cc1 | 2.82 µM (active)
COc1ccc(-c2cc(CNC(=O)CCl)on2)cc1 | 1.41 µM (active)
Nc1nc(SCC(=O)NCC2CCCO2)[nH]c(=O)c1NC(=O)c1ccc(F)c(F)c1 (stereo not given) | 7.94 µM (active)
CN1c2ccccc2C(C)(C)C12CC(c1ccc(S(=O)(=O)N3CCCCC3)cc1)=NO2 (stereo not given) | 5.01 µM (active)
CCC(=O)Nc1cccc(C(=O)/C=C/c2ccccc2)c1 | 12.6 µM (active)

Compound | Potency
CC(C)c1ccc2[nH]c(O)c(N=NC(=O)c3ccc(CSc4nncn4C)cc3)c2c1 | 2.24 µM (active)
CN(C)c1ccc2nc3ccc(=[N+](C)C)cc-3sc2c1 | 0.0631 µM (active)
COc1ccc(C)cc1NC(=O)CSCc1ccccc1C | 12.6 µM (active)
O=C(Nn1c(-c2ccccc2)nc2ccccc2c1=O)c1ccco1 | inactive
Cc1cccc(NC(=O)c2cn(-c3ccccc3)nc2-c2ccccc2)c1 | 14.1 µM (active)
CCC1=C/C(=C/c2sc3ccccc3[n+]2CC)CC(C)(C)C1 | 0.355 µM (active)
C[C@@H](CN1C2=NC[C@H](Cc3ccc(O)cc3)N2C[C@H]1Cc1ccc(O)cc1)NC(=O)CCC1CCCCC1 | 5.62 µM (active)
CCN(CC)C(=O)COc1coc(CN2CCN(c3cccc(Cl)c3)CC2)cc1=O | 4.47 µM (active)
CC1(C)COC(/C=C/c2cccc([N+](=O)[O-])c2)=N1 | 8.91 µM (active)
Cc1cccc(CSc2cccc3cccnc23)c1 | 12.6 µM (active)
Cc1cccc(C)c1OCCn1nc(C(=O)O)c2ccccc2c1=O | inactive
Cc1ccc(Oc2nc3ccccn3c(=O)c2/C=C(\C#N)C(=O)NC2CCS(=O)(=O)C2)c(C)c1 (stereo not given) | 10 µM (active)
Cc1cc(C)cc(CC(Cc2nc3ccccc3[nH]2)c2nc3ccccc3[nH]2)c1 (stereo not given) | 1.12 µM (active)
COc1ccc(C2(CCN)CC(C)N(C)CC2C)cc1 (stereo not given) | 15.8 µM (active)
O=C(Cc1cccs1)NCCc1ccc(Cl)cc1 | 5.62 µM (active)
COC(=O)c1ccc(CNCC(=O)Nc2ccc(C(=O)OC)cc2)cc1 | inactive
CCCSCCCNC(=O)c1ccccc1NC(=O)C1=CSCCO1 | 12.6 µM (active)
CCC(C(=O)O)C1OC(C(C)C(O)C(C)C(=O)C(CC)C2OC3(C=CC(O)C4(CCC(C)(C5CCC(O)(CC)C(C)O5)O4)O3)C(C)CC2C)C(C)CC1C (stereo not given) | 0.178 µM (active)
O=C1/C(=C/c2ccc(Cl)cc2)SC(=S)N1CCC(=O)N1CCCCC1CCO (stereo not given) | 12.6 µM (active)
Cc1ccc(-n2nnnc2SCC(=O)Nc2ccccc2-c2ccccc2)cc1C | inactive

— PubChem BioAssay AID504848 (National Center for Advancing Translational Sciences (NCATS), 2011)
